Inconclusive results are not listed. Activity calls are given as the source filed them. How the source made its calls, unless noted: active means hit-call score of the fitted dose curve at least 0.9, where 1 is the maximum; inactive means score below 0.9.
Assays:
[1] = Tanguay_ZF_120hpf_TR_legacy: (Legacy) Oregon State University Tanguay Lab 120 Hour Post-fertilization zebrafish Assay for Touch Response (AID 2283667; active means hit-call score of the fitted dose curve at least 0.9, where 1 is the maximum)
Procedure, shortened: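 Tropical 5D wild-type zebrafish embryos statically exposed to 120 hpf at 28°C, sealed and dark-covered, 0.64% DMSO final; touch response scored as present/absent by brightfield microscopy at 120 hpf. Trimethyltin chloride 5 uM positive control; dead embryos not scored.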

[2] = CEETOX_H295R_MTT_cell_viability: Viability Assessment in the CeeTox HT-H295R MTT Assay (AID 2283718)
Procedure, shortened: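 Human H295R adrenal cells, prestimulated 48 h with 10 uM forskolin, were exposed 48 h to chemicals in 0.1% DMSO. Viability was measured in the same wells by MTT (0.5 mg/ml, 4 h, 37 C), absorbance 570/650 nm, as percent of controls.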

[3] = STM_H9_OrnithineISnorm_perc: Stemina devTOX quickPredict H9 human embryonic stem cell (hESC)-based Assay for Ornithine (ORN) Metabolite Biomarker, Normalized (AID 2283712);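 further: ornithine released into spent medium during last day measured by mass spectrometry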
Procedure, shortened: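 Undifferentiated H9 hESCs exposed 72 h with daily media and compound renewal; final 24-h conditioned medium analysed by UPLC-HRMS. Ornithine peak area normalised to spiked C13 standard and to median 0.1% DMSO control; viability by CellTiter-Fluor.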

[4] = STM_H9_CystineISnorm_perc: Stemina devTOX quickPredict H9 human embryonic stem cell (hESC)-based Assay for Cystine (CYSS) Metabolite Biomarker, Normalized (AID 2283713)
Procedure, shortened: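 Undifferentiated H9 hESCs exposed 72 h, compound and media replaced every 24 h; final 24-h media analysed by UPLC-HRMS. Cystine normalized to C13 spike-in standard and median 0.1% DMSO control.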

Measured: outcome

CC1=C(C)S(=O)(=O)CCS1(=O)=O
inactive: [1] | [2]

O=NO
inactive: [1] | [3] | [4]

NC(=Nc1ccccc1)Nc1ccccc1
inactive: all assays above

— PubChem BioAssay (EPA / NIEHS)
